Compounds without any hit were thinned out: in the full panel of roughly 79,000, 15% have a hit. A number with no mark means an inactive call. Activity calls are given as the source filed them. No stated cut-off is given here; in the data, active means growth inhibition above about 70%; inactive means the rest. Where a SMILES comes first, the peptide text is derived from it. [ ]: non-standard residue; d: D form. The star is where a group is joined. Cbz = O=C(OCc1ccccc1)*; Nva = CCC[CH](N)C(=O)O
Legend:
[1] = NCI Yeast Anticancer Drug Screen. Data for the rad50 strain (AID 155);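 further: 0% = growth of vehicle-only cultures of the same strain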; settings: S. cerevisiae rad50 strain growth inhibition; at 50.0 µM; hits give high values
Method in brief: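 Genetically altered yeast (DNA repair pathway); compound treatment; growth inhibition vs vehicle ctrl.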

[2] = NCI Yeast Anticancer Drug Screen. Data for the mec2-1 strain (AID 157); settings: S. cerevisiae mec2-1 strain, at 50.0 µM, hits give high values
Method in brief: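 Each compound was tested on mec2-1 yeast, a strain altered in DNA damage repair or cell cycle control. Growth inhibition is reported relative to vehicle.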

[3] = NCI Yeast Anticancer Drug Screen. Data for the sgs1 mgt1 strain (AID 161);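 further: 0% = growth of cultures given vehicle only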; settings: S. cerevisiae sgs1 mgt1 strain, at 50.0 µM, hits give high values
Method in brief: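 Test agents were incubated with a DNA-repair-mutant yeast strain. Growth was then read and compared against vehicle-treated controls.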

[4] = NCI Yeast Anticancer Drug Screen. Data for the cln2 rad14 strain (AID 165);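 further: 0% = growth equal to vehicle treated cultures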; settings: S. cerevisiae cln2 rad14 strain, at 50.0 µM, hits give high values
Method in brief: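 Test compounds were added to cln2 rad14 yeast cultures; inhibition of growth was then determined by comparison with vehicle treatment.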

[5] = NCI Yeast Anticancer Drug Screen. Data for the bub3 strain (AID 167); settings: S. cerevisiae bub3 mutant strain, at 50.0 µM, hits give high values
Method in brief: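 Yeast carrying a defined mutation is treated with each compound, and growth is compared with that of vehicle-exposed cells to give inhibition.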

[6] = NCI Yeast Anticancer Drug Screen. Data for the mlh1 rad18 strain (AID 175); settings: S. cerevisiae mlh1 rad18 strain growth inhibition; at 50.0 µM; hits give high values
Method in brief: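 Inhibition values reflect reduced growth of mutant yeast versus vehicle-treated controls following compound exposure; the mutations affect DNA damage repair.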

Compound	growth inhibition [1] [%]	growth inhibition [2] [%]	growth inhibition [3]	growth inhibition [4]	growth inhibition [5] [%]	growth inhibition [6] [%]
OCc1c(-c2ccc(Cl)cc2)c(-c2ccc(Cl)cc2)c2n1CCC2	-0.65	-18	1.3%	90.4% (active)	-2.35	-6.85
COc1cc(CCCOC(=O)/C=C/c2ccc(O)c(O)c2)cc(O)c1O	19.1	-18.3	1.05%	-17.4%	-0.8	-72.4
Cc1ccc(S(=O)(=O)C2c3nc4ccccc4cc3-c3nc4ccccc4nc32)cc1 (stereo not given)	-10.8	-13.2	-17.8%	-81.8%	7.95	-14.9
CC(=O)Nc1ccc2c(c1)Cc1cccc(O)c1-2	0.65	-7.15	15.9%	-29.9%	1.75	10.1
CCCCCCCCCC(=O)OCC1OC(n2cc(F)c(=O)[nH]c2=O)C(N)C(OC(=O)CCCCCCCCC)C1O (stereo not given)	42.8	5.6	17.1%	57.6%	8.85	8.15
COc1ccc(C2(C#N)CCCC2)cc1	5.8	12.4	0.95%	-30.6%	0.7	8.7
C=CCOC(=O)NC(CCC(=O)OC)C(=O)O (stereo not given)	-0.5	-2.1	-6.25%	-9.3%	-2.45	-0.2
Nc1ccc([N+](=O)[O-])c(C(F)(F)F)c1	14.1	-33.6	4.25%	-14.4%	-6.55	22.6
COc1ccc(/C=C2\N=C(c3cc(OC)c(OC)c(OC)c3)OC2=O)cc1Br	-6.95	-6.7	21.6%	-0.4%	6.2	2.1
COc1ccc2ccccc2c1C(=O)/C=C/c1ccccc1	35	33.6	38.9%	47.8%	58.8	39.4
C[N+]1(C)CCC(c2ccccc2)(c2ccccc2)/C(=C2/C(=O)C(c3ccccc3)(c3ccccc3)CC[N+]2(C)C)C1	-4.55	-7.9	0.75%	35%	-32	-20.8
CCCCCCC(=O)OC(C)CC(C)C (stereo not given)	6.25	2.75	-0.75%	-11.2%	-3.7	24.2
CC(C)(C#N)NC(=O)NC(C)(C)C(N)=O	-4.1	2.25	-3.25%	-50.2%	9.5	-1.4
N#CC(N)(C(=O)CCC(=O)Nc1cccc(Cl)c1)c1ccc(Cl)cc1 (stereo not given)	1.7	12.6	7.7%	8.15%	-2	2.15
O=C(O)CCCCCNCC(CNCCCCCC(=O)O)(C(=O)O)C(=O)O	7.7	-2.8	-2.7%	-8.5%	-1.05	5.2
CC1CN(CCO)C(C)(C)C1 (stereo not given)	4.6	17.8	-6.3%	-12.8%	-9.2	-17
O=C(/C=C/c1ccc(Cl)cc1)c1ccccc1O	-9.15	9.8	-6.05%	-10.8%	-1.25	11.1
COc1ccc2c(c1)c1c3c(ccc4ncn2c43)N(CCO)CCN=1	-19.6	-52	-25.9%	-23.5%	-12	1.6
O=S(=O)(/N=C(Cl)/C(Cl)=N/S(=O)(=O)c1ccccc1)c1ccccc1	15.3	-1.65	22.7%	-9.9%	-0.1	5.3
COc1ccc2c(c1O)-c1c(OC)c(OC)cc3c1[C@H](C2)[N+](C)(C)CC3	-9	-12.2	11.2%	1.65%	-1.1	-53.4

Compound	growth inhibition [1] [%]	growth inhibition [2] [%]	growth inhibition [3]	growth inhibition [4]	growth inhibition [5] [%]	growth inhibition [6] [%]
Cc1c(-c2ccccc2)n[nH]c1-c1[nH]nc(-c2ccccc2)c1C	-9.7	-16.9	-24.2%	-15%	-41.1	-19.1
COc1ccc2c(c1)C1=C(CC2)C(=O)OC1=O	-0.9	11.7	28.5%	2.8%	5.05	-4.85
Cn1c2nc(-[n+]3ccc(N4CCOCC4)cc3)nc-2c([O-])n(C)c1=O	-20.8	1.1	-17.9%	-44.9%	-10.8	-11.7
CCCC[Si](C)(C)CCCC	-6.35	-5.95	-24.9%	-11.2%	-2.1	-5.3
CC1(c2ccccc2)OCCS1 (stereo not given)	40.7	21.1	19.8%	14.6%	1.1	28.8
O=C(Nc1cccc(Cl)c1)Nc1ccc(Sc2ccc(Cl)cc2)o1	55.1	7	70.6% (active)	29.9%	47.6	69.8
CCOC(=O)c1ccc(CSc2ccc(N)cc2)c([N+](=O)[O-])c1	-0.6	7.15	17.4%	11.4%	2.3	20.2
CCCC(=O)NC(NC1CCCCC1)(C(=O)OCC)C(F)(F)F (stereo not given)	-17.3	-0.15	-15.6%	18.4%	-7.25	-45.1
COc1ccc2ccccc2c1C1=NC(C)(C)CO1	-6.65	-18.6	2.6%	18.5%	-3.8	-16.6
CSc1ccc2c(c1)Cc1cc(NC(C)=O)ccc1-2	8.8	-9.05	-4.25%	-12.3%	-11.8	1.05
NC(=S)NNC(N)=S	2.2	-12.9	-7.3%	17.4%	-3.2	24.5
CC(=O)Nc1ccc(N=C/C=C/c2ccccc2)cc1	-24.6	-56.5	5.9%	2.05%	-44.5	2.05
COC(=O)C1CC2CC1C1C2SC(F)(F)C1(F)F (stereo not given)	0.2	-1.7	6.4%	7.8%	-5	17.1
O=C(O)CCc1ccc2ccccc2n1	6.3	-6.6	-19.8%	-0.05%	-20.6	-20.2
CSC1NN=C(CCC(=O)Nc2ccc(C)cc2)O1 (stereo not given)	-37.7	5.25	13%	-21.1%	-3.8	12.9
NS(=O)(=O)c1ccc(N=C2C(=O)Nc3ccccc32)cc1	1.05	-6.1	-14.6%	17.6%	-23.8	4.95
CCCCC(CC)(SC(CC)C(N)=O)C(N)=O (stereo not given)	-2.2	-0.55	16.9%	20.1%	5.75	-5
COc1ccc2c(c1)c(CO)c(CO)c[n+]2[O-]	11.7	3.1	16%	2.75%	11.8	6.15
CCCC(NC(=O)OCc1ccccc1)C(=O)NC(CO)C(=O)O (stereo not given) (Cbz-[Nva]-Ser-OH; configuration not given here)	24.6	4.15	9.05%	26.6%	8.25	8.05
Cc1ccc2ccccc2c1C(=O)c1ccccc1Cc1cccc2ccccc12	17.6	2.65	10.6%	2.2%	4.55	-1.05

— PubChem BioAssay (NCI)
